Test results reported in PubChem BioAssay.

Experiment: reversal of MRP1-mediated doxorubicin resistance, pilot screen, H69AR cells, doxorubicin co-treatment (AID 601)
Conditions: H69AR cells + 2 uM doxorubicin, CellTiter-Glo, 72 h; measured here: viability with 2 uM doxorubicin; at 10 µM; stronger effect = lower value

Compound	viability
Cc1noc(C)c1COc1cccc(C(=O)Nc2ccc(C#N)cc2)c1	79.6%
Cc1ccc(NCc2nnc(SCC(=O)N3CCCCC3)n2CC2CCCO2)c(C)c1 (stereo not given)	87%
COc1ccc(S(=O)(=O)N2CCOCC2)cc1C(=O)Nc1cc(C)on1	85.8%
CC(NC(=O)c1ccco1)C(c1cccs1)N1CCN(c2ccc(F)cc2)CC1 (stereo not given)	102%
CCN1C(=O)NC(c2cc(Br)ccc2OC)C(C(=O)OC)=C1C (stereo not given)	98%
COc1ccc(N2CCN(C(c3cccs3)c3nnnn3C3CCCC3)CC2)cc1 (stereo not given)	87.5%
c1ccc(-n2c(Sc3cnccn3)nnc2-c2cccs2)cc1	88.5%
Nn1c(SCC(=O)Nc2ccc3c(c2)OCCO3)nnc1C(F)(F)F	88.8%
O=C(NC1=NCCS1)NC12CC3CC(CC(C3)C1)C2	88.7%
CC1CCCCC1NC(=O)Cn1nnc(-c2ccc(Cl)cc2)n1 (stereo not given)	77.3%
CCOC(=O)C(NC(=O)c1ccc(OC)cc1)(N1CCOCC1)C(F)(F)F (stereo not given)	102%
CC(C)Cc1cc(C(=O)Nc2c(F)cc(F)cc2Br)no1	82.8%
CCC(C)(C(=O)NC1CCCCC1)N(CC1CCCO1)C(=O)c1ccccn1 (stereo not given)	90.6%
COCCNC(=O)C(c1ccc(C)o1)N(Cc1ccc(OC)cc1)C(=O)Cn1nnc2ccccc21 (stereo not given)	104%
CC(=O)c1c(C)[nH]c(C(=O)N2CCN(C(=O)c3ccco3)CC2)c1C	98.7%
O=C(NC12CC3CC(CC(C3)C1)C2)c1cncc(O)c1	94.9%
CCOC(=O)C1CCN(c2nc3ccccc3nc2C(C#N)C(=O)OCCOC)CC1 (stereo not given)	51.7%
Cc1ccccc1-c1nc(CN2CCC(C(=O)NCCCN3CCOCC3)CC2)c(C)o1	91.9%
COc1ccccc1NC(=O)C1=C(C)Nc2nnnn2C1c1ccccc1OC (stereo not given)	88.5%
O=C(C1CCCN(S(=O)(=O)c2cnc[nH]2)C1)N1CC(=O)N(CCc2ccccc2)C(=O)C1 (stereo not given)	99.7%

Compound	viability
Cc1c(Cl)cccc1N1C(=O)c2ccccc2C1=O	108%
CCN(CC)CCCN(Cc1cc2cc(OC)ccc2[nH]c1=O)C(=O)Nc1ccccc1	74.3%
O=C1CCCC2=C1C(c1ccsc1)CC(=O)N2c1ccccc1 (stereo not given)	95.7%
Cc1ccc(NC(=O)CSc2nnc(NC(=O)CN3CCOCC3)s2)cc1	84.4%
COC(=O)c1ccccc1NS(=O)(=O)c1ccc(F)cc1	88.4%
COc1cccc(NC(=O)N2CCN(c3cccc(C)c3C)CC2)c1	87.4%
CC(C)CN(C(=O)COC(=O)Cc1n[nH]c(=O)c2ccccc12)C1CCS(=O)(=O)C1 (stereo not given)	85.7%
CC1CCCC(C(=O)OCc2ccccc2)N1 (stereo not given)	91%
COc1cccc(NC(=O)NC2(C(F)(F)F)Oc3ccccc3O2)c1	48.1%
CCC(=O)N1CCc2cc(OC)c(OC)cc2C1COc1ccc(C(=O)OC)cc1 (stereo not given)	93.9%
Cc1ccc(-c2cc(C(=O)N3CCCC3)no2)cc1	93.1%
CCn1nc(C)c(NC(=O)c2cc(Br)ccc2Cl)c1C	79.7%
Cc1cc2nc3c(nc2cc1C)C1(C(=O)O)CCC3(C)C1(C)C (stereo not given)	96.1%
COc1ccccc1CN1CC(C(=O)N2CCN(c3ccc(F)cc3)CC2)CC1=O (stereo not given)	92.3%
CC(=O)N1CCC2(CC1)CC(=O)c1cc(OCC(=O)NCc3ccco3)ccc1O2	87.9%
Cc1ccc(C(=O)CCC2CCCC2=O)cc1 (stereo not given)	88.4%
Cc1nc(CNS(=O)(=O)c2ccc3c(c2)OCCO3)cs1	96.9%
CCOCCCNC(=O)C1CCN(C(=O)Nc2ccc(Cl)cc2)CC1	90.8%
CCc1nc2c(cnn2-c2ccc(Cl)cc2)c(=O)n1-c1ccc2c(c1)OCCO2	88%
CCOc1ccc(C2CC(=O)NC3=C2C(=O)CCC3)cc1Cl (stereo not given)	85.2%

Same assay, conditions: H69AR cells, CellTiter-Glo, 72 h; compound alone cytotoxicity; at 10 µM

Compound	viability
Cc1noc(C)c1COc1cccc(C(=O)Nc2ccc(C#N)cc2)c1	68.9%
Cc1ccc(NCc2nnc(SCC(=O)N3CCCCC3)n2CC2CCCO2)c(C)c1 (stereo not given)	88.7%
COc1ccc(S(=O)(=O)N2CCOCC2)cc1C(=O)Nc1cc(C)on1	93.9%
CC(NC(=O)c1ccco1)C(c1cccs1)N1CCN(c2ccc(F)cc2)CC1 (stereo not given)	86.2%
CCN1C(=O)NC(c2cc(Br)ccc2OC)C(C(=O)OC)=C1C (stereo not given)	95.3%
COc1ccc(N2CCN(C(c3cccs3)c3nnnn3C3CCCC3)CC2)cc1 (stereo not given)	70%
c1ccc(-n2c(Sc3cnccn3)nnc2-c2cccs2)cc1	95.8%
Nn1c(SCC(=O)Nc2ccc3c(c2)OCCO3)nnc1C(F)(F)F	80.9%
O=C(NC1=NCCS1)NC12CC3CC(CC(C3)C1)C2	93%
CC1CCCCC1NC(=O)Cn1nnc(-c2ccc(Cl)cc2)n1 (stereo not given)	91.9%
CCOC(=O)C(NC(=O)c1ccc(OC)cc1)(N1CCOCC1)C(F)(F)F (stereo not given)	100%
CC(C)Cc1cc(C(=O)Nc2c(F)cc(F)cc2Br)no1	113%
CCC(C)(C(=O)NC1CCCCC1)N(CC1CCCO1)C(=O)c1ccccn1 (stereo not given)	89%
COCCNC(=O)C(c1ccc(C)o1)N(Cc1ccc(OC)cc1)C(=O)Cn1nnc2ccccc21 (stereo not given)	97.8%
CC(=O)c1c(C)[nH]c(C(=O)N2CCN(C(=O)c3ccco3)CC2)c1C	99.1%
O=C(NC12CC3CC(CC(C3)C1)C2)c1cncc(O)c1	85.6%
CCOC(=O)C1CCN(c2nc3ccccc3nc2C(C#N)C(=O)OCCOC)CC1 (stereo not given)	79.4%
Cc1ccccc1-c1nc(CN2CCC(C(=O)NCCCN3CCOCC3)CC2)c(C)o1	97.2%
COc1ccccc1NC(=O)C1=C(C)Nc2nnnn2C1c1ccccc1OC (stereo not given)	98.9%
O=C(C1CCCN(S(=O)(=O)c2cnc[nH]2)C1)N1CC(=O)N(CCc2ccccc2)C(=O)C1 (stereo not given)	95%

Compound	viability
Cc1c(Cl)cccc1N1C(=O)c2ccccc2C1=O	111%
CCN(CC)CCCN(Cc1cc2cc(OC)ccc2[nH]c1=O)C(=O)Nc1ccccc1	77.7%
O=C1CCCC2=C1C(c1ccsc1)CC(=O)N2c1ccccc1 (stereo not given)	92.4%
Cc1ccc(NC(=O)CSc2nnc(NC(=O)CN3CCOCC3)s2)cc1	94.1%
COC(=O)c1ccccc1NS(=O)(=O)c1ccc(F)cc1	102%
COc1cccc(NC(=O)N2CCN(c3cccc(C)c3C)CC2)c1	82.8%
CC(C)CN(C(=O)COC(=O)Cc1n[nH]c(=O)c2ccccc12)C1CCS(=O)(=O)C1 (stereo not given)	90.1%
CC1CCCC(C(=O)OCc2ccccc2)N1 (stereo not given)	97.2%
COc1cccc(NC(=O)NC2(C(F)(F)F)Oc3ccccc3O2)c1	30.7%
CCC(=O)N1CCc2cc(OC)c(OC)cc2C1COc1ccc(C(=O)OC)cc1 (stereo not given)	91.5%
Cc1ccc(-c2cc(C(=O)N3CCCC3)no2)cc1	95.1%
CCn1nc(C)c(NC(=O)c2cc(Br)ccc2Cl)c1C	94%
Cc1cc2nc3c(nc2cc1C)C1(C(=O)O)CCC3(C)C1(C)C (stereo not given)	95.3%
COc1ccccc1CN1CC(C(=O)N2CCN(c3ccc(F)cc3)CC2)CC1=O (stereo not given)	88.8%
CC(=O)N1CCC2(CC1)CC(=O)c1cc(OCC(=O)NCc3ccco3)ccc1O2	83.5%
Cc1ccc(C(=O)CCC2CCCC2=O)cc1 (stereo not given)	89%
Cc1nc(CNS(=O)(=O)c2ccc3c(c2)OCCO3)cs1	96.6%
CCOCCCNC(=O)C1CCN(C(=O)Nc2ccc(Cl)cc2)CC1	102%
CCc1nc2c(cnn2-c2ccc(Cl)cc2)c(=O)n1-c1ccc2c(c1)OCCO2	83.6%
CCOc1ccc(C2CC(=O)NC3=C2C(=O)CCC3)cc1Cl (stereo not given)	99.4%
